Viability data for 16 molecules are collected here from PubChem BioAssay.

As a reminder, the viability is a read-out of living cells in per cent, often relative to untreated cells.

The source made the active and inactive calls.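 Rule for the calls: active = viability at or under a set limit in both replicates, limit being median viability minus 3 SD (cut at about 48% in these data, passing the limit was not always enough); inconclusive = at or under the limit in just one replicate; inactive = at or above the limit in both replicates.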

This assay in a line: growth inhibitors of H69AR lung tumor, primary screen, human, duplicate replicates (AID 580).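 Note: 100% = mean luminescence of untreated wells and 0% = no signal.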 The conditions noted are these: H69AR lung tumor cells viability, ATP luminescence, 72 h; at 10 µM; active compounds read low.
For the molecule `CCOC(=O)C(NC(C)=O)(NS(=O)(=O)c1ccccc1)C(F)(F)F` (stereo unspecified), the viability is 100% (inactive). As for `N#Cc1c(/N=C/c2ccco2)sc2c1CCC2`, the figure is 85.7% (inactive); as for `c1ccc(-c2noc(C34CC5CC(CC(C5)C3)C4)n2)nc1`, 83.4% (inactive). For the molecule `COc1cc(S(=O)(=O)N2CCOCC2)ccc1NC(=O)COC(=O)C12CC3CC(CC(C3)C1)C2`, the viability was 85% (inactive). Consider `Cc1cc(C)n(-c2nc3c(c(=O)n(Cc4ccc(Cl)c(Cl)c4)c(=O)n3C)n2C)n1`, for which the viability is 95.6% (inactive).

For `O=C(CCN1C(=O)COc2ccccc21)NCCCN1CCN(c2ccccc2F)CC1`, the viability is 84.6% (inactive).

Turning to `CC(=O)c1cc(F)c(N2CCN(C(=O)Cc3ccccc3)CC2)cc1C`, the viability was 93.5% (inactive). With `COc1ccc(-n2nnnc2-c2cccc(OC)c2)cc1` the figure was 34.5% (active); with `COc1ccc(OC)c(Nc2cc(-c3ccccc3)nc(N)n2)c1`, 30.7% (active); with `Cc1ccc(-c2csc3ncn(-n4c(C)ccc4C)c(=O)c23)o1`, 91.3% (inactive). Turning to `O=C(CN1C(=O)CCSc2ccccc21)Nc1ccccc1`, the viability is 104% (inactive). As for `CC(=O)Nc1ccc(S(=O)(=O)Nc2nc3ccccc3nc2N2CCCC2)cc1`, the figure is 92.3% (inactive). In the case of `CC(=O)c1cnc2cc(-c3ccccc3)nn2c1C`, the viability is 103% (inactive). With `Nc1cc(C(=O)O)ccc1Nc1ccc(F)c(F)c1` the figure was 105% (inactive). Regarding `O=C(NCc1cccnc1)c1cn(CCc2ccccc2)nn1`, the viability was 109% (inactive). With `COc1ccc(-n2c(SCc3ccc(C#N)cc3)nnc2-c2ccccn2)cc1` the figure was 96.3% (inactive).
